Data: PubChem BioAssay (EPA / NIEHS)
Records with an inconclusive call do not appear. Activity calls are given as the source filed them. Rule for the calls: active = hit-call score of the fitted dose curve at least 0.9, where 1 is the maximum; inconclusive = response in the unintended direction; inactive = score below 0.9.

These molecules were tested against human Vitamin D Receptor (VDR), VDR (gene 7421) (UniProt P11473) (assay: ATG_VDR_TRANS: Attagene TRANS-FACTORIAL HepG2 Assay for human Vitamin D Receptor (VDR) (AID 2283022)).
Sequence of human Vitamin D Receptor (VDR), VDR (gene 7421) (P11473 whole entry, looked up): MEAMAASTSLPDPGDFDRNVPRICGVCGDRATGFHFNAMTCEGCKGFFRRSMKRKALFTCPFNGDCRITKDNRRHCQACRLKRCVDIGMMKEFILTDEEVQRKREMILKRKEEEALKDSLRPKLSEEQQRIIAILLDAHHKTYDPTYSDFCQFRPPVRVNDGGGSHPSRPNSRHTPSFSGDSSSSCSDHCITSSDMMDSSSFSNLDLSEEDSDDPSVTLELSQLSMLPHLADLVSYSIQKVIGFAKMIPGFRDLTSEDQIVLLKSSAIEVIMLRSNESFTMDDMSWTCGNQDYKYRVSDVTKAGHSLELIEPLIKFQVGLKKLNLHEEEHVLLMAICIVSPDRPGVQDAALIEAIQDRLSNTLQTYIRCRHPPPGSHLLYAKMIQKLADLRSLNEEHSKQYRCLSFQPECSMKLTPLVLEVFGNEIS
Outline: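 Multiplexed TRANS reporter in HepG2; 24 h treatment; reporter mRNA by RT-PCR plus capillary electrophoresis; upregulation scored relative to DMSO.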

outcome, inactive:
CCN(CC)CCOC(=O)c1ccc(N)cc1
COc1cc(C(C)(C)C)c(O)c(C(C)(C)C)c1
C[Si](O[Si](C)(C)C)O[Si](C)(C)C
CC(C)(C)NC(N)=O
Cc1ncc([N+](=O)[O-])n1C
CC(C)=CCC[C@](C)(O)[C@@H]1CC=C(C)CC1
Cc1ccc2ccccc2n1
C=COCCOCCOCCOC=C
OCCN1CCNCC1
Cc1c(Cl)c(=O)oc2cc(O)ccc12
C=CCOc1nc(OCC=C)nc(OCC=C)n1
CC(C)(C)c1n[nH]c(=S)n(N)c1=O
CC(C)(C)C(=O)c1ccccc1
OC1C(O)C(O)C(O)C(O)C1O (centres undefined)
CC(C)C1CCC(O)CC1 (centres undefined)
N#Cc1ccccc1
O=c1[nH]nnc2ccccc12
COc1ccc(OC)c(OC)c1
CC(c1cc2ccccc2s1)N(O)C(N)=O (centres undefined)
Nc1cccc(S(=O)(=O)c2cccc(N)c2)c1
CCCCCCOC(=O)CCCCC
CC1(C)OC[C@@H]2O[C@@]3(C(=O)O)OC(C)(C)O[C@H]3[C@@H]2O1
CCOC(=O)c1ccccc1OC
O=C1C(c2[nH]c3ccc(S(=O)(=O)O)cc3c2O)=Nc2ccc(S(=O)(=O)O)cc21
CC(C)=CCCC(C)=CCCC(C)=CCO
NCCCN1CCOCC1
C/C=C(\C)C(=O)OCc1ccccc1
O=C1c2ccccc2C(=O)N1SC1CCCCC1
O=C(O)CCCCC1CCSS1 (centres undefined)
Nc1cc(Cl)c(O)c(Cl)c1
CCCCCCCCCOC(C)=O
Nc1ccc(S(=O)(=O)O)c(N)c1
c1cc(C(c2ccc(OCC3CO3)cc2)c2ccc(OCC3CO3)cc2)ccc1OCC1CO1 (centres undefined)
CC1(C)CCC(C)(C)c2cc(C(=O)Nc3ccc(C(=O)O)cc3)ccc21
CCCCCCCCCCCCCC(=O)O
O=S(=O)(O)c1cccc2c(S(=O)(=O)O)cccc12
NC(N)=NC(=O)c1nc(Cl)c(N)nc1N
Cc1ccc2sc3cccc(C)c3c2c1
C=C(C)C(=O)O
